Source: PubChem BioAssay (SRMLSC)
The list is not random: actives were taken first. Their share in the collection is about 6.5%.
DPM-DC inhibit: S. pneumoniae DPM-DC inhibitors, primary screen, biochemical, PK/LDH-coupled NADH fluorescence. diphosphomevalonate decarboxylase (Streptococcus pneumoniae D39). purified DPM-DC. calls only at 10 µM. 65,000 tested, 0.49% active. AID 556, 2006;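 active = the 320 compounds with the highest percent inhibition in the single-dose primary screen, excluding strongly autofluorescent ones, cut at about 32% in these data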;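 note: kinetic rate of NADH fluorescence loss reporting ADP formed by the decarboxylase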
MK inhibit: S. pneumoniae MK inhibitors, primary screen, biochemical, PK/LDH-coupled NADH absorbance; AID 555, 2006; mevalonate kinase [Streptococcus pneumoniae D39]; inhibition, % at 10 µM; purified MK, PK/LDH-coupled NADH absorbance 340 nm; 65,000 tested, 0.48% active;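 active = ranked among the strongest by inhibition in the single 10 µM screen, a fixed top-ranked set picked for dose follow-up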
Spn PMK inh: S. pneumoniae PMK inhibitors, primary screen, biochemical, mevalonate pathway, pilot trial included; phosphomevalonate kinase (Streptococcus pneumoniae D39); purified PMK, PK/LDH-coupled NADH absorbance 340 nm; inhibition, % at 10 µM; 65,000 tested, 0.49% active; AID 539, 2006;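 active = top-ranked compounds by inhibition in the single 10 µM screen, taking a fixed number of the strongest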
NADH enzymes: inhibitors of PK/LDH coupling enzymes, profiling panel, artefact control, biochemical, MLSMR library; coupled PK/LDH NADH assays, four targets; AID 774, 2007; IC50, µM (titrated, usually from 10 µM); 65,000 tested, 0.02% active;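 active = single-dose screening hits from any of four coupled enzyme assays that gave an IC50 when retested across doses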;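 note: the DPM-DC format reads NADH fluorescence rather than 340 nm absorbance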
A340 absorber: compound light absorbance at 340 nm, profiling panel, artefact control, biochemical, MLSMR library, data from PS, PMK, MK assays; 65,000 tested, under 10 active; compound absorbance at 340 nm, fold over control; fold change at 10 µM;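 active = at 10 µM dose, initial 340 nm absorbance at least 2 fold that of control wells; inactive = change under 2 fold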;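 note: initial absorbance extrapolated from kinetic A340 decline of NADH oxidation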
Fluor 339 460: intrinsic fluorescence of library compounds, ex339/em460 – biochemical, MLSMR library, data from DPM-DC assay, artefact control, profiling panel | compound autofluorescence, ex339/em460 nm, NADH buffer; active compounds read high; 1 = no-compound wells, NADH background | fluorescence fold increase at 10 µM | 65,000 tested, 5.5% active | AID 709, 2007;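 active = at 10 µM, mean starting fluorescence two-fold or more over control wells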;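 note: signal is the first read of a kinetic run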
Numbers stand for hits; 0 = inactive; - = not tested or not shown; + = active, no number.

SMILES	DPM-DC inhibit	MK inhibit	Spn PMK inh	NADH enzymes	A340 absorber	Fluor 339 460
COc1ccc(-c2nnc(NC(=O)C(C)C)s2)c(OC)c1	-	0	0	0	0	2.1
CCOc1ccc(C2C(C(=O)OC)=CN(CCOC)C=C2C(=O)OC)cc1	-	0	0	0	0	2.47
Cc1cccc2cc(C#N)c(NCCCn3ccnc3)nc12	0	0	0	0	0	2.59
O=S1(=O)c2cccc3cccc(c23)N1Cc1nnc(-c2ccccc2Br)o1	0	0	0	0	0	0
CC(C)c1nc(N2CCOCC2)c(C#N)c2c1CCC2	0	0	0	0	0	2
Cc1cc(-c2ccc(Cl)cc2)n2nc(N)nc2n1	-	0	0	0	0	3.6
CN(C)c1nc2sc3c(c2c(=O)n1C)CC(C)(C)OC3	0	0	0	0	0	0
CC1CCN(S(=O)(=O)c2ccc(S(=O)(=O)NCC(=O)C(C)(C)C)cc2)CC1	0	0	0	0	0	0
CCOC(=O)c1[nH]c2ccc(OC)cc2c1NC(=O)C(C)N1CCSCC1 (centres undefined)	-	0	0	0	0	3.8
O=C(OC(C(=O)NCc1ccc2c(c1)OCO2)c1ccc(Cl)cc1)c1ccco1 (centres undefined)	0	0	0	0	0	0
O=C(Cc1cc(=O)oc2cc(O)ccc12)NCC1CCC(C(=O)O)CC1 (centres undefined)	-	0	0	0	0	3.9
Cn1cnc2cc(NS(=O)(=O)c3ccc(Br)cc3)ccc21	0	0	0	0	0	0
COc1ccc(-c2nc(C#N)c(N3CC(C)OC(C)C3)o2)cc1OC (centres undefined)	-	0	0	0	0	2.1
O=C(COn1nnc2ccc(Cl)cc21)NCc1ccccc1	0	0	0	0	0	0
COc1ccc(-c2cn3cccnc3n2)cc1NC(=O)C1CC1	0	0	0	0	0	3.2
CCN(CC)C(=O)NC1CC2CCCC(C1)N2Cc1ccccc1 (centres undefined)	0	0	27	0	0	0
CC(C)/C=C1\CCCCC1N(C)C(=O)NC(C)C (centres undefined)	0	0	0	0	0	0
COc1ccc(NC(=O)c2oc3ccccc3c2C)c(OC)c1	0	0	0	0	0	0
Cc1ccc2c(n1)sc1c(N)ncnc12	0	0	0	0	0	2.1
COC(=O)Sc1nnc(-c2ccc(Br)cc2)o1	+	0	0	19.6µM	0	0
COc1ccc(S(=O)(=O)N(CC(=O)N2CCCC2)Cc2ccccc2)cc1	0	0	0	0	0	0
CC(C)=CCC/C(C)=C/CN(CC(C)O)CC(C)O (centres undefined)	0	40.0	0	0	0	0
OC1CCCN(Cc2ccc3c(c2)Cc2ccccc2-3)C1 (centres undefined)	0	0	33	0	0	0
O=C(c1coc(=O)c2ccccc12)N1CCN(Cc2ccccc2)CC1	0	-	0	0	0	0
Cc1cc2nc(-c3ccc(SCC(=O)N4CCN(C(=O)c5ccco5)CC4)nc3)[nH]c2cc1C	-	0	0	0	0	4.4
SMILES	DPM-DC inhibit	MK inhibit	Spn PMK inh	NADH enzymes	A340 absorber	Fluor 339 460
Nc1ccc2nc(-c3ccc(Cl)cc3)[nH]c2c1	-	0	0	0	0	2.1
Cc1ccc2c(c1)c1ncnc(N3CCN(c4ccccc4)CC3)c1n2C	0	0	0	0	0	0
COc1cc(S(=O)(=O)NCCc2ccc3c(c2)OCO3)ccc1-n1cnnn1	0	0	0	0	0	0
c1csc(Cn2c(-c3cccs3)nc3ccccc32)c1	0	0	0	0	0	2.8
Cc1sc2nc3c4ccccc4c(NCc4ccco4)nn3c(=O)c2c1C	-	0	0	0	0	4.7
CC(/C=N/n1cnnc1)=C\c1ccco1	+	0	0	3441µM	0	0
Cc1cc(OCC(=O)N2CCCC2)ccc1Cl	0	0	0	0	0	0
O=C1CCCc2c1nc(-c1ccco1)n2O	-	0	0	0	0	3.9
O=C(O)C(Oc1ccc2c3c(c(=O)oc2c1)CCC3)c1ccccc1 (centres undefined)	-	0	0	0	0	3.68
CC(=O)c1cccc(NC(=O)c2ccc(Br)o2)c1	0	0	0	0	0	0
Cc1nn(-c2ccc(F)cc2)c(C)c1NS(=O)(=O)c1ccc(Cl)cc1	0	0	0	0	0	0
CC1S/C(=C(\C#N)C(N)=O)N(c2ccc(F)cc2)C1=O (centres undefined)	0	0	0	0	0	0
Cc1ccc(CN2CCN(C(=O)C3CCC3)CC2)cc1	0	0	+	0	0	0
CCCN(C(=O)c1ccccc1N)c1c(C)n(C)n(-c2ccccc2)c1=O	0	0	29	0	0	0
COc1ccccc1C1c2c(oc3ccc(Cl)cc3c2=O)C(=O)N1c1cc(C)on1 (centres undefined)	0	0	0	0	0	0
CCCCCn1c2nc3ccccc3nc2c2c(=O)n(CC3CCCO3)c(C)nc21 (centres undefined)	-	0	0	0	0	4
O=c1c2ccccc2oc2nc(-c3ccco3)n(Cc3ccccc3)c(=O)c12	0	0	0	0	0	0
CCC(C)c1ccc2oc(-c3ccc(NC(=O)Cn4cnc5c(=O)n(C)c(=O)n(C)c54)cc3)nc2c1 (centres undefined)	-	0	0	0	0	3.69
Nc1[nH]nc2nc(N3CCCC3)nc(-c3ccccc3)c12	0	0	0	0	0	0
Cc1sc2ncnc(-n3cnc4ccccc43)c2c1C	0	0	0	0	0	2
Cc1c(C(=O)OC(C)CCN(C)C)oc2ccccc12 (centres undefined)	0	0	0	0	0	0
Cc1ccc(C(=O)c2coc3ccc(O)c(CN4CCN(C)CC4)c23)cc1	0	0	0	0	0	0
Oc1oc(-c2ccco2)nc1C=Nc1ccccc1	0	0	0	0	0	0
Cc1noc(C)c1COC(=O)COc1ccc2c(C)cc(=O)oc2c1	0	0	0	0	0	0
Cc1nccc2[nH]c(=O)c(C(=O)NC3CCN(Cc4ccccc4)CC3)cc12	0	0	0	0	0	0
Nc1ccnc(C(F)(F)F)c1C(=O)c1ccccc1	0	0	0	0	0	0
Cc1cc2nc(NC3=NCN(Cc4cccnc4)CN3)nc(C)c2cc1C	0	0	0	0	0	0
C/C(N)=C(/C#N)C(=O)CSc1nnc(NC(C)C)s1	0	0	0	0	0	0
